High-throughput results deposited in PubChem by Buhrlage Lab, Dana-Farber Cancer Institute and Novartis Institutes for BioMedical Research (Cambridge, Mass).
USP30 block: inhibitors of human USP30 deubiquitinase. Ubiquitin carboxyl-terminal hydrolase 30 (Homo sapiens), Q70CQ3. purified USP30, Ub-rhodamine cleavage fluorescence. inhibition, % at 25 µM. 5.3% of 47,000 active
Target sequence (Q70CQ3 whole entry, looked up): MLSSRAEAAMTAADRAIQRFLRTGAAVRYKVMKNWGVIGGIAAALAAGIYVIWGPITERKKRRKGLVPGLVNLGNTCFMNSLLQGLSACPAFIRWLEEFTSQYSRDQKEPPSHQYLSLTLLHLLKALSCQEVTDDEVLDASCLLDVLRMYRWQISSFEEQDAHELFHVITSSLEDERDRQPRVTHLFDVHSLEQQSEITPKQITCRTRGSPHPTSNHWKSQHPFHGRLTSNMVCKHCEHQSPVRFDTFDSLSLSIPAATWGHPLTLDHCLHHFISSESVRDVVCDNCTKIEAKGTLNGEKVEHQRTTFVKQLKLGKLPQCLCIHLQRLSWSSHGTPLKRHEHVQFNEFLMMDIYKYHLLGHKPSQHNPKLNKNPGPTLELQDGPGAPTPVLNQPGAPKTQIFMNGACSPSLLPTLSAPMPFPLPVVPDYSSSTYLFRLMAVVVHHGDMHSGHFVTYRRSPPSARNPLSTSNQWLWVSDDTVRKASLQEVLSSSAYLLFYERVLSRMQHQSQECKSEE
USP8 block: inhibitors of human USP8 deubiquitinase; purified USP8, Ub-rhodamine cleavage fluorescence, 30 min; inhibition, % at 20 µM; 4.2% of 47,000 active; AID 1645853, 2021
USP7 inh: inhibitors of human USP7 deubiquitinase | purified USP7, Ub-rhodamine cleavage fluorescence | inhibition, % at 20 µM | 0.3% of 47,000 active | AID 1645854, 2021
USP10 inh: inhibitors of human USP10 deubiquitinase; Ubiquitin carboxyl-terminal hydrolase 10 (Homo sapiens), Q14694; purified USP10, Ub-rhodamine fluorescence, 60 min; inhibition, % at 20 µM; 1.1% of 47,000 active
UCHL1 inh: inhibitors of human UCHL1 deubiquitinase. inhibition, % at 20 µM. AID 1645859, 2021. purified UCHL1, Ub-rhodamine cleavage fluorescence. 0.2% of 47,000 active. Ubiquitin carboxyl-terminal hydrolase isozyme L1 (Homo sapiens), P09936
USP17 inh: inhibitors of human USP17 deubiquitinase | 6.5% of 47,000 active | inhibition, % at 50 µM | Ubiquitin carboxyl-terminal hydrolase 17-like protein 5 (Homo sapiens), A8MUK1 | purified USP17, Ub-rhodamine cleavage fluorescence, 3 h
Numbers without * were called inactive; i = inactive. In the library only some 12% were active in any assay of this set; here they are far more common. Cut-off read from the data, not from the text of the source: active = inhibition above about 30%; inactive = the rest.

SMILES	USP30 block	USP8 block	USP7 inh	USP10 inh	UCHL1 inh	USP17 inh
COc1ccccc1NC(=O)c1nc(-c2cn(-c3cccc(F)c3)nn2)no1	-45.3	96.1*	14.0	42.2*	12.4	1.4
CN1CCCC[C@]2(C[C@H](CO)[C@H](c3ccccc3)N2S(=O)(=O)c2ccccc2)C1=O	-1.6	-2.6	1.1	-1.2	-0.1	-0.8
Cn1nc(-c2ccccc2)c(CO)c1Sc1ccccc1Cl	6.0	-1.9	-0.1	5.1	-0.2	49.2*
COc1ccc(CCNC(=O)CCCCn2c(=O)c3ccccc3n(Cc3cccc(Cl)c3)c2=O)cc1OC	52.5*	2.5	6.5	1.3	5.2	34.4*
Cc1cc(N)n(-c2nc3ccccc3n2Cc2c(F)cccc2Cl)n1	23.6	0.4	-16.4	5.8	6.3	8.8
CC1CCCN(S(=O)(=O)c2ccc(-n3cnc(C(=O)NC4CCCC4)c3)nc2)C1 (centres undefined)	19.4	0.0	1.3	3.2	-0.9	3.4
COc1ccc(CCNC(=O)c2c(N)n(-c3cccc(F)c3)c3nc4ccccc4nc23)cc1	-101.8	35.9*	0.5	-2.4	6.7	38.4*
C=C(NC(=O)C(=C)NC(=O)C(=C)NC(=O)C(=C)NC(=O)c1ccc2c(n1)-c1coc(n1)C(=C)NC(=O)C(=C)NC(=O)c1csc(n1)C(C)NC(=O)c1csc(n1)CNC(=O)c1coc(n1)C(CSC)NC(=O)C(C(C)O)NC(=O)c1csc-2n1)C(=O)O (centres undefined)	-314.4	-74.9	-67.5	-5.5	8.5	-39.2
COCCCn1c(C(N)=O)cc2c(=O)n3cccc(C)c3nc21	18.5	2.7	6.6	3.5	5.6	40.0*
C[C@]12C(=O)N(c3ccc(C(=O)NCc4ccc(F)cc4)cc3)C(=O)N1CCc1c2[nH]c2ccccc12	52.0*	22.7	3.7	4.3	2.6	34.6*
NS(=O)(=O)c1cccc(NC(=O)CCc2nc3ccccc3s2)c1	-18.3	-6.4	-6.1	-3.3	0.1	-11.1
O=C(c1ccc2c(=O)n3c(nc2c1)CCCC3)N1CCC2(CC1)OCCO2	30.9*	7.8	8.0	1.7	2.7	10.0
COc1cc(OC)cc(-n2c(=O)c3ccccc3n(CC(=O)NCCC3=CCCCC3)c2=O)c1	22.2	23.0	10.3	15.6	0.0	29.1
Cc1cc(C)cc(NC(=O)Cc2csc(NC(=O)Nc3cccc(Cl)c3)n2)c1	31.6*	25.3	10.2	2.1	0.7	12.1
CNC(=O)N1CC[C@@H]2Oc3ccccc3S(=O)(=O)N(Cc3ccccc3)[C@H]2CC1	-10.4	-17.0	-4.5	-0.2	0.0	-18.7
Cc1nc(N2CCC(C)CC2)ncc1-c1cc(=O)[nH]c(Nc2nc3ccccc3o2)n1	41.1*	12.5	2.9	-0.3	1.5	33.6*
O=C(Nc1ccc(O)cc1)c1cccn2c(-c3ccccc3F)nnc12	25.3	56.4*	1.5	-0.9	3.4	-5.6
Cc1ccccc1NC(=O)Nc1ccccc1OCc1cc(=O)n2cccc(C)c2n1	42.8*	46.2*	23.3	40.2*	-1.9	46.7*
COc1ccc(C)cc1NC(=O)CSc1nc(C)nc2c1oc1ccccc12	28.5	-14.3	-10.0	-5.8	-14.2	51.5*
O=C(Nc1ccccc1F)C1CCCN(S(=O)(=O)Cc2ccc(F)cc2)C1 (centres undefined)	-4.7	-7.8	-2.4	3.3	0.0	-2.5
O=c1cc(-c2ccccc2)nc2n1CCN2Cc1ccncc1	-47.3	-88.6	-9.7	-0.6	-5.4	-49.6
CCCn1c(=O)c2nscc2n(CC(=O)NCc2ccccc2)c1=O	-11.9	-8.0	-2.1	-6.7	-3.5	-9.8
COc1ccc(CNc2ncc(-c3cc(C)no3)c(-c3ccco3)n2)cc1OC	-69.6	1.7	-3.2	-3.9	1.1	9.0
O=C(Nc1ccc(NC(=O)c2ccccc2O)cc1)Nc1ccc(OCc2ccccc2)cc1	-479.4	91.3*	29.5	60.7*	4.3	-18.6
O=C(CCCCn1c(=O)c2ccccc2n(CC(=O)Nc2ccc(F)c(Cl)c2)c1=O)NCc1ccco1	-5.9	59.4*	0.0	12.0	7.5	70.3*
Cc1ccc(-n2c(N)c(C(=O)NCCc3ccccc3F)c3nc4ccccc4nc32)cc1	-21.3	33.5*	-4.6	-3.0	0.6	25.9
CCOc1ccc(C2CCCN2Cc2nc(N)nc(Nc3ccccc3)n2)cc1 (centres undefined)	i	-147.5	-117.2	-9.2	-143.5	-168.1
COc1ccc(C2CC(=O)c3cnc(NCC4CCCO4)nc3C2)cc1OC (centres undefined)	30.4*	23.3	-5.4	-1.0	2.5	15.9
